The values that follow come from publication PMC5540273 (PLoS ONE, 2017).

Molecules are shown by their SMILES.

Some test systems named below: SRPK1; SRPK2; SRPK3; STK16; STK33; STK35; STK36; STK39; SYK; SgK110; TAOK1; TAOK2; TAOK3; TBK1; TEC; TESK1; TGFBR1; TGFBR2; TIE1.
Common to all, as to conditions: concentration: 1 μM, replicates: in singlicate; n = 1
The next experiment deals with T1, TAK1.
T1 construct: gene MAP3K7
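Also: KINOMEscan kinase panel screen.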

With `Nc1n[nH]c2nnc(-c3ccccc3)c(-c3ccccc3)c12` [GW554060], the “%Inh” value in the experiment with SRPK1 is 0%; with SRPK2 it was 0%; in the experiment on SRPK3 it was 9%; in the experiment with STK16, 25%; with STK33 it was 0%; in the experiment on STK35 it was 0%. For the same molecule, the “%Inh” value in the experiment on STK36 stood at 0%; in the experiment on STK39, 35%; in the experiment on SYK it was 0%; in the experiment with SgK110 it was 0%; in the experiment with TAK1 it was 0%; in the experiment on TAOK1, 0%. For the same molecule, the “%Inh” value is 0% in the experiment with TAOK2; 0% in the experiment with TAOK3; 8% in the experiment with TBK1; 0% in the experiment on TEC; 2% in the experiment with TESK1; 12% in the experiment with TGFBR1. In addition, the “%Inh” value is listed as 0% in the experiment with TGFBR2 and 8% with TIE1.

Turning to `COc1ccc(-c2cc3c(C)nc(N)nc3n([C@H]3CC[C@H](OCCO)CC3)c2=O)cn1`, the “%Inh” value with SRPK1 is given as 0%; with SRPK2, 0%; in the experiment on SRPK3, 0%; with STK16, 0%; in the experiment on STK33 it was 0%; in the experiment with STK35, 8%. Further, the “%Inh” value is given as 0% with STK36; 0% in the experiment with STK39; 1% with SYK; 25% in the experiment with SgK110; 19% with TAK1; 0% with TAOK1. Further, the “%Inh” value was determined as 0% in the experiment on TAOK2; 0% in the experiment on TAOK3; 6% in the experiment with TBK1; 0% in the experiment on TEC; 6% in the experiment on TESK1; 0% in the experiment on TGFBR1. In addition, the “%Inh” value in the experiment with TGFBR2 was 3%; in the experiment on TIE1 it was 0%.

Turning to `CC(C)(C)c1ccc(C(=O)Nc2cn3cc(-c4ccccc4)ccc3n2)cc1`, the “%Inh” value came out at 0% with SRPK1; 3% in the experiment on SRPK2; 0% in the experiment on SRPK3; 0% in the experiment with STK16; 3% in the experiment with STK33; 47% in the experiment on STK35. Moreover, the “%Inh” value in the experiment on STK36 is 8%; in the experiment with STK39 it was 0%; in the experiment on SYK it was 0%; with SgK110, 0%; with TAK1 it was 0%; in the experiment with TAOK1, 0%. Moreover, the “%Inh” value with TAOK2 is recorded as 4%; with TAOK3, 0%; in the experiment on TBK1, 38%; in the experiment with TEC, 19%; in the experiment on TESK1 it was 8%; in the experiment on TGFBR1 it was 0%. In addition, the “%Inh” value in the experiment with TGFBR2 is listed as 8%; with TIE1 it was 0%.

For `Nc1ncnc2c1ncn2-c1cccc(F)c1` [SKF-97560], the “%Inh” value in the experiment with SRPK1 came out at 16%; in the experiment on SRPK2, 0%; in the experiment with SRPK3, 0%; in the experiment on STK16 it was 6%; in the experiment with STK33, 6%; in the experiment on STK35, 0%. The “%Inh” value in the experiment with STK36 was found to be 4%; in the experiment with STK39, 0%; with SYK, 25%; in the experiment on SgK110, 5%; in the experiment on TAK1, 0%; in the experiment on TAOK1, 19%. Moreover, the “%Inh” value in the experiment on TAOK2 amounted to 0%; in the experiment with TAOK3 it was 0%; in the experiment with TBK1, 23%; in the experiment with TEC, 3%; with TESK1, 15%; in the experiment with TGFBR1, 12%. Further, the “%Inh” value with TGFBR2 and with TIE1 was 0% each time.

In the case of `Cc1nnc(-c2ccc3ncn(-c4ccc(S(C)=O)cc4)c3c2)o1` (stereo not drawn), the “%Inh” value with SRPK1 turned out to be 0%; with SRPK2, 0%; in the experiment on SRPK3 it was 0%; in the experiment on STK16, 29%; in the experiment with STK33, 0%; in the experiment on STK35 it was 0%. Besides, the “%Inh” value with STK36 came to 22%; with STK39, 0%; in the experiment with SYK, 0%; with SgK110 it was 2%; in the experiment with TAK1 it was 3%; in the experiment with TAOK1, 100%. Also, the “%Inh” value in the experiment with TAOK2 is on record as 0%; in the experiment on TAOK3 it was 96.2%; in the experiment with TBK1, 19%; with TEC, 1%; in the experiment on TESK1, 8%; in the experiment on TGFBR1, 0%. Besides, the “%Inh” value with TGFBR2 is on record as 38%; with TIE1, 0%.

For `Cc1cccc(-c2nc(Nc3ccc4c(cnn4C)c3)c3ccccc3n2)n1` [GW876731], the “%Inh” value is given as 0% in the experiment with SRPK1; 0% in the experiment on SRPK2; 0% in the experiment with SRPK3; 5% in the experiment on STK16; 0% in the experiment with STK33; 0% with STK35. In addition, the “%Inh” value in the experiment with STK36 is reported as 2%; with STK39, 33%; in the experiment on SYK, 24%; with SgK110 it was 6%; with TAK1, 23%; in the experiment on TAOK1, 12%. The “%Inh” value was determined as 0% in the experiment on TAOK2; 0% in the experiment with TAOK3; 0% in the experiment on TBK1; 0% with TEC; 6% in the experiment with TESK1; 0% in the experiment with TGFBR2. In the experiment on TIE1, the “%Inh” value is 0%.

As for `Nc1n[nH]c2ncc(-c3ccccc3)cc12` [SB-517081], the “%Inh” value in the experiment on SRPK1 worked out at 0%; in the experiment with SRPK2, 12%; in the experiment on SRPK3, 12%; in the experiment with STK16, 22%; in the experiment on STK33, 0%; with STK35, 0%. Moreover, the “%Inh” value with STK36 was found to be 0%; with STK39, 0%; in the experiment on SYK it was 8%; with SgK110 it was 0%; with TAK1 it was 0%; with TAOK1, 0%. For the same molecule, the “%Inh” value was found to be 9% in the experiment on TAOK2; 2% with TAOK3; 13% in the experiment with TBK1; 6% with TEC; 37% in the experiment on TESK1; 0% in the experiment on TGFBR1. For the same molecule, the “%Inh” value came out at 0% in the experiment with TGFBR2 and 18% with TIE1.

Consider `COC(=O)c1c(-c2ccccc2)c2cc(Br)ccc2c(=O)n1Cc1ccc(NC(=O)CCC(=O)O)cc1`, for which the “%Inh” value in the experiment with SRPK1 stood at 0%; in the experiment with SRPK2 it was 10%; with SRPK3, 20%; in the experiment on STK16, 15%; in the experiment with STK33 it was 0%; with STK35, 0%. For the same molecule, the “%Inh” value in the experiment on STK36 was found to be 8%; with STK39 it was 14%; in the experiment on SYK, 0%; in the experiment on SgK110, 0%; with TAK1, 19%; in the experiment with TAOK1 it was 0%. For the same molecule, the “%Inh” value was 0% in the experiment with TAOK2; 0% in the experiment with TAOK3; 22% with TBK1; 10% in the experiment with TEC; 39% in the experiment on TESK1; 10% in the experiment on TGFBR1. In addition, the “%Inh” value in the experiment on TGFBR2 and in the experiment with TIE1 was 0% throughout.

Regarding `COc1ccc(-n2cnc3c(N)ncnc32)cc1` [SKF-97236], the “%Inh” value was 28% in the experiment with SRPK1; 0% in the experiment on SRPK2; 15% in the experiment with SRPK3; 38% with STK16; 20% with STK33; 0% in the experiment on STK35. Further, the “%Inh” value in the experiment with STK36 turned out to be 0%; in the experiment with STK39 it was 0%; in the experiment on SYK, 18%; in the experiment with SgK110, 0%; with TAK1, 30%; in the experiment with TAOK1, 20%. Besides, the “%Inh” value in the experiment with TAOK2 turned out to be 1%; in the experiment with TAOK3, 21%; with TBK1, 9%; in the experiment on TEC, 0%; with TESK1, 3%; in the experiment on TGFBR1 it was 0%. In addition, the “%Inh” value with TGFBR2 and in the experiment with TIE1 was 23% throughout.

Turning to `CN1C(=O)C(Nc2ccccc2)=C(c2ccccc2)C1=O` [SB-300079], the “%Inh” value with SRPK1 is given as 0%; in the experiment on SRPK2 it was 0%; in the experiment on SRPK3 it was 0%; in the experiment with STK16, 0%; with STK33 it was 9%; in the experiment with STK35 it was 0%. In addition, the “%Inh” value in the experiment with STK36 worked out at 0%; in the experiment on STK39, 0%; in the experiment with SYK it was 3%; with SgK110 it was 0%; in the experiment with TAK1, 0%; in the experiment on TAOK1, 0%. The “%Inh” value in the experiment on TAOK2 came to 34%; in the experiment on TAOK3, 0%; with TBK1, 21%; in the experiment with TEC it was 0%; in the experiment on TESK1 it was 2%; in the experiment with TGFBR1, 22%. Also, the “%Inh” value in the experiment with TGFBR2 and with TIE1 was 0% each time.

Turning to `Nc1nc(N)c2nc(-c3ccccc3)[nH]c2n1` [SKF-12778], the “%Inh” value with SRPK1 is 37%; in the experiment with SRPK2, 0%; with SRPK3, 22%; in the experiment with STK16, 1%; in the experiment on STK33, 19%; in the experiment on STK35 it was 5%. For the same molecule, the “%Inh” value in the experiment on STK36 worked out at 0%; in the experiment with STK39, 11%; with SYK, 43%; in the experiment with SgK110 it was 0%; with TAK1, 4%; with TAOK1 it was 16%. The “%Inh” value with TAOK2 is recorded as 0%; with TAOK3 it was 17%; in the experiment on TBK1, 16%; in the experiment on TEC it was 7%; in the experiment on TESK1 it was 12%; in the experiment on TGFBR1, 0%. Moreover, the figures for the “%Inh” value in the experiment with TGFBR2 and with TIE1 were 3% and 26%, respectively.
